The whole screen tested about 65,000 compounds, of which about 45 (0.07%) were called active.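 How the source made its calls: active means inhibition above the mean of compound-free control plate wells plus 3 SD (cut at about 14% in these data); inactive means the rest.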 Shown is part of a subset that was picked to be rich in actives.
The compounds below were run against Collagenase 3 (Homo sapiens) (UniProt P45452) (assay: human MMP13 inhibitors, primary screen, biochemical, FRET peptide cleavage (AID 570;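 further: 0% = DMSO wells and 100% = wells with reference MMP-13 inhibitor after basal subtraction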)). Conditions: MMP-13 fTHP FRET cleavage, Mca fluorescence; at 4 µM; hits give high values.

inhibition, inactive:
Cc1cc(C)c(C#N)c(SCc2ccc3c(c2)OCO3)n1 3.3%
CC1CCN(C(=O)Cn2cc(C(=O)c3ccco3)c3ccccc32)CC1 -1.8%
Cc1nc(NC(CC(C)C)C(=O)O)c2nc(C)oc2n1 (centres undefined) 0%
Cc1cc(Nc2cccc(C)c2C)n2ncnc2n1 6.6%
CC1(C)Oc2ccc3ccc(=O)oc3c2/C(=C/NCCO)C1=O 2.5%
COc1ccc(C2=NOC(C(=O)NCc3ccco3)C2)cc1OC (centres undefined) 1.2%
CC(C)C[C@H](NC(=O)[C@@H]1O[C@H]1C(=O)O)C(=O)NCCCCN=C(N)N 0.7%
CCOc1nc(-c2ccc(OC)cc2)ccc1-c1noc(-c2cc(OC)c(OC)c(OC)c2)n1 -11.5%
CCOC(=O)N1CCN(C(=O)CNC(=O)Cc2ccc(Cl)cc2)CC1 -1.6%
CC(C)(C)c1cc(CN2CCN(CCC#N)CC2)cc(C(C)(C)C)c1O -0.2%
CC(=O)NC(C)(C)C1CC=C(C)/C(=N\O)C1 (centres undefined) 4.1%
COc1cccc(NC(=O)C(C)Oc2ccccc2)c1 (centres undefined) 2.2%
COc1cc(Cl)c(S(=O)(=O)n2cnc(C)c2)cc1Cl -1%
O=C(CN(CC1CCCO1)C(=O)CNS(=O)(=O)c1ccccc1)NCc1ccccc1 (centres undefined) -0.3%
CC12CCC(C(=O)N3CCN(c4ncccn4)CC3)(c3nc4ccccc4nc31)C2(C)C (centres undefined) 0.1%
CC(C)(C)c1csc(NC2=NS(=O)(=O)c3ccccc32)n1 0.2%
CCN1C(=O)/C(=C\N2CCN(c3ccccc3)CC2)SC1=S 3.4%
CCOC(=O)n1c(SCC(=O)N(CC)CC)nc2ccccc21 -1.9%
Cc1[nH]c2ccccc2c1C(=O)CSCC(=O)O -0.3%
CCOC(=O)N1CCN(S(=O)(=O)c2cc(Br)cc3c2N(C(=O)C2CC2)CC3)CC1 3%
O=C(NCCN1C(=O)C2C3C=CC(C3)C2C1=O)Nc1ccccn1 (centres undefined) 7.3%
Cc1nc(CNS(=O)(=O)c2cccnc2)cs1 2.4%
COc1ccc2c(c1)OC(O)(C(F)(F)C(F)F)CC2=O (centres undefined) 4.3%
CCOc1ccccc1C(=O)NCc1ccco1 3.2%
Cc1ccc(-n2nc3cc(Cl)c(NC(=O)c4ccco4)cc3n2)cc1 -66.9%
O=C(CCC(=O)OCC(F)(F)C(F)F)NCc1ccccc1 1.8%
Cc1noc(COc2ccccc2OCC(O)CNC(C)(C)C)n1 (centres undefined) -0.8%
O=C(C(NS(=O)(=O)c1cccc2nsnc12)c1ccccc1)N1CCN(c2ccccn2)CC1 (centres undefined) 7.2%
C=CCOc1ccc(C2/C(=C(\O)c3c(C)[nH]c(C(=O)OC)c3C)C(=O)C(=O)N2CCN(C)C)cc1 (centres undefined) 2.9%
Cc1nc2ccccc2c2oc(C(=O)NCC3CCCO3)cc12 (centres undefined) -8.8%
Cc1noc(C)c1S(=O)(=O)N1CCCC(C(=O)Nc2nccs2)C1 (centres undefined) 6.5%
O=C(Nc1cccc(C(=O)N2CCCC2)c1)c1ccccc1 -0.2%
Cc1ccccc1C(OCC(O)CN1CCCCC1CCO)c1ccccc1 (centres undefined) 1.3%
Cc1cccc(-n2c(O)c(C=Nc3ccccc3N)c(=O)[nH]c2=O)c1 -15.8%
CCn1c(SCC(=O)c2ccc(Cl)s2)nnc1-c1cccs1 -2.1%
Cn1c(=O)c2c(nc(SCCNS(=O)(=O)c3ccccc3)n2C)n(C)c1=O -2.9%
COc1ccc(CN2CN(C(C)C)CSC2=S)cc1 1%
Cc1ccc(Cc2cncc(O)c2)cc1S(=O)(=O)O 1.3%
O=C(NCCN1CCOCC1)[C@H](Cc1ccccc1)N1C(=O)c2ccccc2C1=O 0.6%
O=C1C(C=NCC2CCCO2)=C(O)c2ccccc21 (centres undefined) 3.3%
CCc1nnc(NC(=O)CSc2nnc(Cc3ccccc3)n2-c2ccc(OC)cc2)s1 3.3%
CC(C)(C)c1ccc(C(=O)CSc2ncn[nH]2)cc1 1.3%
COc1ccccc1N1CC(O)=C(c2nc3ccccc3s2)C1=N -5.8%
Cc1ccsc1CNn1cnnc1SCc1ccccc1F 9.3%
CCN1C(=O)/C(=C\N2CCN(c3cccc(Cl)c3)CC2)SC1=S 4.2%
O=C(C1CCN(S(=O)(=O)c2cccs2)CC1)N1CCCCCC1 6.3%
Cc1ccc(S(=O)(=O)NCC(=O)OCC(=O)N2CCc3ccccc32)cc1 -2.9%
C=CCn1c2ccccc2c2nnc(SC(CC)C(=O)Nc3nc(C)c(C(=O)OCC)s3)nc21 (centres undefined) 2.6%
CCc1nnc(NC(=O)c2nc3nccc(C)n3n2)s1 1.3%
O=C(CC1Oc2ccccc2NC1=O)NCCCN1CCN(Cc2ccccc2)CC1 (centres undefined) -2%
COc1ccc(Cn2nnc3c(=O)[nH]c(C4CCN(C(=O)c5ccccc5Cl)CC4)nc32)cc1 7.2%
CN(C)/C=C/c1c(C#N)c(=O)ncn1Cc1ccccc1 2.5%
COC(=O)c1ccc(S(=O)(=O)c2ccc(C(=O)OC)s2)s1 -1.3%
CCCn1c(SCC(=O)N2CCc3ccccc32)nnc1-c1ccncc1 -0.9%
OCc1n[nH]c(CO)n1 -2.9%
COc1cc2ccccc2cc1C(=O)Nc1ccc(S(=O)(=O)Nc2cc(C)on2)cc1 -1.9%
C=CCSc1nnc(Cn2c(=O)sc3ccccc32)n1C -10.7%
CC12CN3CC(C)(CN(C1)C3c1ccc(Cl)cc1Cl)C2=O (centres undefined) 6.8%
COc1ccccc1NC(=O)CSc1nnc(-c2ccoc2C)n1CCc1ccccc1 -3.7%
N#CC1=C(N)Oc2n[nH]c(CSc3ccccc3)c2C12C(=O)Nc1ccccc12 (centres undefined) 1.5%
CC1C=CCC2C(=O)N(c3cccc(C(=O)N4CCCCCC4)c3)C(=O)C12 (centres undefined) 4.6%
CCOC(=O)Cn1c(SC)nc2sc3c(c2c1=O)CC(C)(C)OC3 1.7%
N#CC(C(=O)c1ccc(S(=O)(=O)N2CCCCCC2)cc1)c1nc2ccccc2[nH]1 (centres undefined) -11.8%
O=C(CN1C2CCC1CC(NC(=O)C1CC1)C2)NCc1ccccc1 (centres undefined) -1.1%
COc1ncnc2c1N=C1CC(C)(C)CC(N)=C1S2 1.4%
COc1ccccc1CNC(=O)C1CCCN(S(=O)(=O)c2cccc3cccnc23)C1 (centres undefined) 2.1%
O=C(Nc1ccc(Cl)cn1)c1cnn2cccnc12 -1.1%
CC(C)n1c(NCc2c[nH]c3ccccc23)nc2ccccc21 -5.6%
COc1ccc(S(=O)(=O)N2CCCCC2)cc1Br 3.3%
COc1ccc(CC(=O)c2ccc(O)cc2O)cc1OC 2%
Cc1ccc(C(C)C)c(OCc2nnc(SCC(=O)Nc3nccs3)n2C)c1 -0.8%
Cc1cc(/C=N/n2cnnc2)c(C)n1-c1ccc2ncccc2c1 -12%
Cn1c(/C(C#N)=C2/CCCCCN2)nc2ccccc21 12.4%
Cc1ccc(S(=O)(=O)Cn2nnnc2CN2CCN(Cc3ccc4c(c3)OCO4)CC2)cc1 -3.7%
O=C(CCCN1C(=O)CCC1=O)Nc1ccc(Cl)c(C(F)(F)F)c1 1.9%
CCCC(C(=O)N1CCOCC1)N1C(=O)C2C3C=CC(C3)C2C1=O (centres undefined) 4.6%
Cc1ccccc1CSc1nnc(-c2cccnc2)n1N 4.9%
CCCOC(=O)c1[nH]c2c(c1C)C(=O)CC(c1cc(OC)c(OC)c(OC)c1)C2 (centres undefined) 0.2%
Cc1ccc(S(=O)(=O)c2c(N)n(C)c3nc4ccccc4nc23)cc1 -244%
CC(C)c1ccc(-c2nn[nH]n2)cc1 0.3%
COCCCNC(=O)C1CC(=O)N(c2ccc(C)cc2)C1 (centres undefined) -1.3%
CCOC(=O)C1(c2ccccc2)NC(c2ccc(N(C)C)cc2)C2C(=O)N(C)C(=O)C21 (centres undefined) -4.8%
O=C(CSc1nnc(-c2c[nH]c3ccccc23)n1-c1ccc(F)cc1)NCc1ccco1 6.1%
O=C(CN1CCN(c2ncc(C(F)(F)F)cc2Cl)CC1)Nc1ccc2c(c1)OCO2 2.7%
CCn1cc(C(=O)N2CC=C(c3ccccc3)CC2)c(=O)c2ccc(C)nc21 0.8%
Cc1cccc(-n2c(Cc3cc(=O)[nH]c(=O)[nH]3)nnc2SC(C)C)c1 2.4%
CCN1CCN(Cc2nc3c(c(=O)n(C)c(=O)n3C)n2CC(=O)c2ccccc2)CC1 -8.7%
O=C1Nc2c(Br)cc(Br)cc2C1(O)N1CCOCC1 (centres undefined) -2.4%
CCC(C)NC(=O)N[C@@H](CCSC)C(=O)O (some centres undefined) 1.5%
CCOC(=O)N1CCN(C(=O)C2CCN(S(C)(=O)=O)CC2)CC1 -0.8%
CCOC(=O)CNC(=O)CSc1nnc(-c2cccc(OC)c2)n1CC 3.6%
COC(=O)c1ccc(CSc2nc3ccccc3c(=O)n2-c2cccc(OC)c2)o1 -1.5%
COc1ccc(-c2nnn(Cc3nc(N)nc(N4CCCCC4)n3)n2)cc1 7.6%
O=C(OCc1ccccc1F)c1ccc2c(c1)OCCO2 -0.1%
CNC(=O)CSc1nnnn1-c1ccc(C)cc1C 1.5%
O=C(COc1ccccc1)N1CCc2ccccc2C1 1.4%
CCCc1nc2c3cnn(-c4cccc(Cl)c4)c3ncn2n1 -4.1%
COc1ccccc1OCCC(=O)OCC(=O)NC(=O)NC(C)(C)C 3.7%
CCOc1ccc(OCC)c(NC(=O)CN(C)S(=O)(=O)c2cccc3nsnc23)c1 -2.8%

Source: PubChem BioAssay AID570 (The Scripps Research Institute Molecular Screening Center, 2006)
